# Screening results as filed in PubChem.
# A selection: hits, their analogues and other compounds. The true share with any hit is near 27%.
# Cav32 inh – inhibitors of human Cav3.2 T-type calcium channel; hit rate 4% among 100,000; Cav3.2-expressing cells, Fluo-4 calcium fluorescence FDSS; hits give low values; B-score at 10 µM; O95180;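 active means single-dose well whose peak fluorescence ratio is a statistical outlier from its plate by either plate-standardised score or position-corrected B-score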
# CYP2C19 inhib – blocks human cytochrome P450 2C19; P33261; CYP2C19 Supersomes, luciferin-H EGE luminescence, 30 min; inhibition, % at 5 µM; hit rate 21% among 96,000; AID 778;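 active means CYP2C19 inhibition above a set limit at 5 µM in the primary screen, cut at about 50% in these data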;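 further: plate controls were negative control wells for no effect and 2.5 mM tranylcypromine positive control for full effect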
# CYP2C19 activ – activators of human cytochrome P450 2C19 | P33261 | recombinant CYP2C19, luciferin-H EGE luminescence; hits give high values; 0 = fully inhibited enzyme, 1 = untreated enzyme | activation factor at 5 µM | 96,000 tested, under 10 active | AID 1025;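 active means activation factor of at least 2 at 5 µM in the primary screen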;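 further: 0 = wells with 2.5 mM tranylcypromine and 1 = vehicle-only wells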
# CYP2C9 inh – blocks human cytochrome P450 2C9; P11712; CYP2C9 Supersomes, luciferin-H conversion, luminescence; inhibition, % at 5 µM; hit rate 20% among 96,000;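 active means blocking of liver enzyme CYP2C9 beyond about 50% at 5 µM, limit read from the data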
# CYP2C9 activ – CYP2C9 (human) activation; P11712; recombinant CYP2C9, luciferin-H conversion, luminescence; hits give high values; factor 1 = untreated enzyme, 0 = blocked; activation factor at 5 µM; hit rate 1.4% among 96,000; AID 1024;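 active means activation factor of 2 or more for CYP2C9 at a 5 µM dose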;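 further: 0 = sulfaphenazole-blocked wells and 1 = vehicle-only wells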
# * hit, by the source's call; . = not tested or not shown.
SMILES,Cav32 inh,CYP2C19 inhib,CYP2C19 activ,CYP2C9 inh,CYP2C9 activ
Cn1c(SCC(=O)c2ccc3c(c2)OCO3)nnc1C1COc2ccccc2O1 (configuration not stated),-0.0098,-8,1.1,44,0.6
CCCSc1oc(-c2ccco2)nc1S(=O)(=O)c1ccccc1,-2.1,90*,0.1,-24,1.2
COc1cccc(C2CC(c3ccccc3Cl)n3ncnc3N2)c1 (configuration not stated),-0.6,97*,0,52*,0.5
COc1cc(-c2nc3n(n2)C(c2cccc(OC)c2OC)C2=C(CCCC2=O)N3)cc(OC)c1OC (configuration not stated),1.7,19,0.8,6,0.9
CCN1CCN(Cc2nc3c(c(=O)n(C)c(=O)n3C)n2C(C)C(C)=O)CC1 (configuration not stated),0.093,68*,0.3,32,0.7
CN(C(=O)/C(N=Nc1cccc(C(F)(F)F)c1)=C(\O)C(F)(F)F)c1ccccc1,.,82*,0.2,80*,0.2
Nc1c(S(=O)(=O)c2cccs2)c2nc3ccccc3nc2n1Cc1ccc2c(c1)OCO2,-0.88,42,0.6,91*,0.1
CCCNS(=O)(=O)c1ccc(CCC(=O)Nc2cc(Cl)ccc2Oc2ccccc2)cc1,-7*,.,.,.,.
O=C(NCc1cccs1)c1cccc(S(=O)(=O)N2CCCCC2)c1,-1.1,75*,0.3,67*,0.3
COc1ccc(CCNC(=O)COc2ccc(S(=O)(=O)NC3CCCCC3)cc2Cl)cc1,-2.9,64*,0.4,85*,0.1
O=C(O)CCCC(=O)Nc1c(F)c(F)c(F)c(F)c1F,0.19,5,1,8,0.9
CCCC(C)NS(=O)(=O)c1ccc(OC)c(C)c1 (configuration not stated),-0.7,81*,0.2,-84,1.8
CCOC(=O)c1ccc(NS(=O)(=O)c2cnc[nH]2)cc1,-0.35,28,0.7,98*,0
Cn1nnnc1SCC(=O)Nc1ccc(Oc2ccc(Cl)cc2)cc1,-1.6,-4,1,-12,1.1
Nc1sc(-c2ccccc2)cc1C(=O)O,.,37,0.6,64*,0.4
CC(C)CNS(=O)(=O)c1ccc(CCC(=O)NCc2cccnc2)cc1,1.1,0,1,32,0.7
CCC(C)n1cnc2c(c1=O)c1nc3ccccc3nc1n2-c1ccc2c(c1)OCCO2 (configuration not stated),.,10,0.9,30,0.7
CCc1ccc(NC(=O)CSc2nc3cc(C(=O)OC)ccc3c(=O)n2CC2CCCO2)cc1 (configuration not stated),-0.12,20,0.8,46,0.5
CCOc1ccc(Br)cc1S(=O)(=O)Nc1nc(CN2CCOCC2)nc2sc(C)c(C)c12,0.3,17,0.8,30,0.7
Clc1ccc(Cc2nc(-c3cccnc3)no2)cc1,-1.3,54*,0.5,40,0.6
CC(C)(C)c1ccc(C(=O)/C=C2\NC(=O)CS2)cc1,.,-27,1.3,6,0.9
Cc1ccc(C(=O)NCC2(c3ccccc3)CCCC2)cc1,-3.9*,30,0.7,45,0.6
CCc1c(C)nc(SCCOc2ccc(OC)cc2)[nH]c1=O,.,66*,0.3,62*,0.4
O=C(COC(=O)CCC1CCCC1)Nc1ccc(Cl)cn1,0.52,22,0.8,30,0.7
O=C1c2[nH]nc(-c3ccccc3O)c2C(c2ccccc2F)N1Cc1ccco1 (configuration not stated),-3.9,85*,0.1,95*,0.1
SMILES,Cav32 inh,CYP2C19 inhib,CYP2C19 activ,CYP2C9 inh,CYP2C9 activ
O=C(OC(C(=O)NC1CCCCC1)c1ccccc1)c1ccco1 (configuration not stated),-0.36,.,.,.,.
Nc1nc(Nc2cccc(F)c2)nc2ccccc12,0.42,62*,0.4,56*,0.4
CCN(CC)c1ccc(/C=C(/C#N)c2nc3ccc(C)cc3[nH]2)c(OC(C)C)c1,-5.5*,60*,0.4,72*,0.3
Cc1ccc(S(=O)(=O)CCc2nc3ccccc3n2CCC#N)cc1,1.4,51*,0.5,-2,1
CCCC(=O)NCCc1cc2c(C)ccc(C)c2[nH]c1=O,-0.59,5,0.9,2,1
O=C(O)c1ccc(OC2CSC2)cc1,0.87,2,1,8,0.9
